KDM5B inh – inhibitors of human KDM5B histone demethylase | Q9UGL1 | KDM5B demethylase, FDH-coupled NADH fluorescence (FDH is formaldehyde dehydrogenase) | Potency, µM (series often up to 57.7 µM), actives largely listed as inhibitors | 2.6% of 220,000 active; active means well fitted inhibition curve with a large enough effect; further: nearly all actives have a fitted effect of over 70% in size
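KDM5BΔAP (200 nM final) in 50 mM HEPES pH 7.5, 0.01% Tween-20 was preincubated 10 min at RT with compound over a concentration range. Substrate mix (H3K4me3 12.5 µM, α-KG 25 µM, Fe²⁺, ascorbate, NAD⁺, FDH) was added, and NADH fluorescence change over 30 min gave dose-response curves.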
Numbers stand for hits; 0 = inactive; ! = not active in a repeat. Many of the other results were omitted from the sample, so hits are more common in it than they were.

SMILES | KDM5B inh
CCCNC(=O)N1CCC(Oc2ncccc2C(=O)N(C)C)C1 (stereo not drawn) | 0
COCCN1C(=O)c2ccccc2N2C(=O)CCC12C(=O)OCc1cc(=O)oc2cc(C)ccc12 (stereo not drawn) | 0
CC(NC(=O)C1CCCC(C(F)(F)F)C1)c1cccc(C(F)(F)F)c1 (stereo not drawn) | 0
CC(CCc1ccccc1)NC(=O)c1cc(=O)[nH]c2ccccc12 (stereo not drawn) | 0
Cc1cc(C(=O)NCc2ccnc(N3CCOCC3)c2)on1 | 0
CN(CC1Cc2ccccc2O1)C(=O)c1cn(Cc2ccccc2F)nn1 (stereo not drawn) | 0
COc1ccc(C(=O)N2CCC(C3CCN(C)CC3)C2)cc1F (stereo not drawn) | 0
COc1ccc(-c2noc([C@@H]3CCCN3C(=O)Cc3ccccc3)n2)cc1 | 0
COc1cccc(CC(=O)N2CCCn3nc(C)c(-c4ccccc4-c4ccccc4)c32)c1 | 0
CCn1c(CO)nnc1C1CC(NC(=O)c2cnn3cc(C)cnc23)C1 (stereo not drawn) | 28µM!
Nc1cc(N2CC[C@@H](N3CCN(CCc4ccccc4)CC3)[C@H](O)C2)nc(N)n1 | 4.5µM
Cc1occc1-c1nc2ccncc2[nH]1 | 32µM!
CC(C)NC(=O)C1CCN(C(=O)c2cc(-c3ccccc3)nc3ccccc23)CC1 | 0
CNC(=O)c1cccc2c1CCN2C(=O)Nc1ccc(C)cc1 | 0
C[S+](=O)([O-])c1ccc(-c2nc(C(=O)NCCc3ccc(Cl)cc3)n3ccncc23)cc1 | 79µM
COc1ccc(C(=O)N2CCCN(c3nnc4ccccn34)CC2)cc1F | 25µM
O=C(NCc1cccnc1)c1ccc2c(c1)N(C(=O)c1ccc(F)cc1)CC2 | 0
CCc1ccc(N2CC(c3noc(-c4ccc(OC)cc4OC)n3)CC2=O)cc1 (stereo not drawn) | 32µM
CC(=O)NC1(C)CCCN(Cc2cccc(-c3cccc(F)c3)c2)C1 (stereo not drawn) | 0
CCc1noc([C@@H]2CC(F)(F)CN2C(=O)c2ccoc2C)n1 | 0
FC(F)(F)C1CN(c2ccc3cc(Cl)ccc3n2)CCO1 (stereo not drawn) | 14µM
COc1cc(NC(=O)c2cc(=O)c3cc(C)ccc3o2)cc(OC)c1 | 0
Cc1ccc2nc([C@H]3CCN(C(=O)c4ccccc4)C3)[nH]c2c1 | 0
Cc1ccc(Cn2c(SCCO)nc3c2c(=O)[nH]c(=O)n3C)cc1 | 0
O=C(CCc1nnc2ccc(NCc3ccccc3)nn12)N1CCN(c2ccccc2)CC1 | 0
SMILES | KDM5B inh
COc1cccc(Nc2ncc3c(n2)C(C)(C(=O)NCCc2ccccn2)CC3)c1 (stereo not drawn) | 0
O=C(C1CCCCC1)N1CC[C@H](c2nc3ccc(C(F)(F)F)cc3[nH]2)C1 | 0
Cc1cc(F)ccc1NC(=O)C(C)(C)c1ccccc1 | 0
COc1ccc(-c2nnc(C[C@@H]3C[C@@H](C(C)C)[C@H](CNC(=O)c4ccc(F)cc4)C=C3C)o2)cc1 | 0
Cc1nc2ccc(C(=O)OCC(=O)NC(C)C34CC5CC(CC(C5)C3)C4)cc2nc1C (stereo not drawn) | 0
CC(C)C(=O)N1N=C(c2ccccc2NS(C)(=O)=O)CC1c1ccco1 (stereo not drawn) | 0
COc1ncccc1-c1cc2c(ccn2CC2CCN([S+](C)(=O)[O-])CC2)c(N2CCOCC2)n1 | 0
FC(F)(F)c1nc2ccccc2n1Cc1nnc(-c2ccccc2Cl)o1 | 0
COCCCNc1oc(-c2cccs2)nc1C#N | 0
CCOc1cc(=O)n2c(c1C(=O)NC1CCc3ccccc31)CCCCC2 (stereo not drawn) | 0
Cn1ccc2c(C(=O)NCc3cccnc3)nc(-c3ccc(CO)cc3)cc21 | 0
CN(C)Cc1nnc(C2CC(NC(=O)c3cnc4c(c3)CCC4)C2)n1C (stereo not drawn) | 0
COc1ccc(C2C3=C(CCCC3=O)OC3=C2C(=O)CCC3)cc1OC | 0
O=C(c1ccoc1)N1CCCN(Cc2cn(-c3ccccc3)nn2)CC1 | 0
C/C(c1cccs1)=[N+](\[O-])C(C)/C(=N/O)c1cccs1 (stereo not drawn) | 0
Cc1nc2ccc(-c3nc(C4CCOC4)no3)cc2s1 (stereo not drawn) | 0
Cc1cn(CCC(=O)Nc2ccccc2N2CCOCC2)c2ccccc12 | 0
Cc1ccc(NC(=O)N2CCCC(Cn3cnc4cccnc43)C2)c(Cl)c1 (stereo not drawn) | 0
CC(CN1CCCCC1)OC(=O)c1cc(C(C)(C)C)cc(C(C)(C)C)c1 (stereo not drawn) | 0
COc1ccc(F)cc1-c1ccc(C(=O)O)cc1 | 100µM
COC[C@@H]1[C@H](NC(=O)c2ccc(OCCNC(C)=O)cc2)[C@@H]2CCO[C@H]12 | 0
Clc1cc(Cn2nnc(-c3ccccc3)n2)cc2c1OCCCO2 | 0
COc1ccc(S(=O)(=O)Nc2ccc(Nc3cc(N(C)C)nc(C)n3)cc2)c(C)c1C | 0
